These results are taken from PubChem BioAssay AID463173 (ICCB-Longwood Screening Facility, Harvard Medical School, 2010).

Structures are written as SMILES. Hit rate of the full screen: of about 52,000 compounds, about 4,300 (8.3%) were called active. For the sample, actives were picked, then their nearest neighbours and some compounds at random. A number with no mark means an inactive call. Cut-off read from the data, not from the text of the source: active = survival mostly below about 52% (no sharp cut-off); inactive = mostly above about 56%.

In the assay the test system is DeltatarO mutant. The assay can be described thus: growth inhibition of S. aureus wild type versus tarO mutant, primary screen, teichoic acid synthesis inhibitors, RN4220, OD600 (AID 463173). As to conditions: OD600, 18 h, stronger effect = lower value, screened at 18.75 µg/mL (by protocol).
For the molecule `Cc1cccc(NC(=O)CSc2nnc3[nH]c(=O)cc(-c4ccccc4)n23)c1C`, the survival was 116%.

For `Cc1nc2c(C(=O)NCCc3ccc(Cl)cc3)c[nH]n2c(=O)c1Cc1ccc(Cl)cc1`, the survival is -14% (active).

Regarding `CCCc1cc(=O)[nH]c(Nc2cccc(Cl)c2Cl)n1`, the survival is 68%.

`CCCCCn1c(CCNC(=O)c2cccc(C)c2)nc2ccccc21`: the survival was 32% (active).

For the molecule `COc1ccccc1Nc1nn2c(=O)c3ccc(C(=O)NCCCOC(C)C)cc3nc2s1`, the survival was 71%.

For the molecule `COC(=O)c1ccc(NC(=O)CCNS(=O)(=O)c2cccc3nsnc23)cc1`, the survival was 65%.

Consider `CCCCN1C(C(=O)c2ccccc2)=C(OC(=O)CC)c2ccccc2S1(=O)=O`, for which the survival is -4% (active).

Take `N#CSc1cnc(NC2CCCCC2)s1`: the survival is 1% (active).

For the molecule `Cc1ccc(CCNC(=O)CCCn2c(=O)c3ccccc3n(Cc3ccccc3C)c2=O)cc1`, the survival was 88%.

Regarding `CCc1ccc(CNC(=O)c2c(C)oc3ncnc(N4CCOCC4)c23)cc1`, the survival was 128%.

Turning to `Cc1ccc(NC(=O)c2cc(S(=O)(=O)NCCC3=CCCCC3)ccc2F)cc1C`, the survival is 20% (active).

Consider `Cc1ccc(-c2nnc(SCC(=O)c3ccc(Cl)cc3)n2-c2ccccc2)cc1`, for which the survival was 85%.

With `Cc1cccc(OCC(=O)NC(Cc2c[nH]c3ccccc23)C(=O)O)c1C` (stereo not given), the survival was 48%.

Consider `NS(=O)(=O)c1ccc(Nc2nc3nonc3nc2Nc2ccc(S(N)(=O)=O)cc2)cc1`, for which the survival was 122%.

Take `COc1ccccc1C(=O)n1nc(-c2ccccc2)nc1NCc1ccc(Cl)cc1`: the survival was 56%.

With `CC(C)(CO)C(O)C(=O)NN` (stereo not given), the survival was 84%.

For the molecule `Cc1ccc(NC(=O)Cn2c(=O)n(CCc3ccccc3)c(=O)c3c4c(sc32)CCCC4)cc1C`, the survival was 97%.

On to `COCCNC(=O)c1ccc2nc(CCc3ccccc3)oc2c1`, for which the survival is 112%.

Consider `CCOc1ccccc1NC(=O)C1CCN(S(=O)(=O)c2cc(Br)cc3c2N(C(C)=O)CC3)CC1`, for which the survival was 69%.

In the case of `Cc1ccc(-c2noc(CNC(=O)c3ccc(C(C)(C)C)cc3)n2)cc1`, the survival is 79%.

As to `COc1ccc(NC(c2nnc(-c3ccccc3)o2)c2ccccc2F)cc1Cl` (stereo not given), the survival is 59%.

For the molecule `COc1ccc(C(=O)/C=C\Nc2ccc(S(=O)(=O)N=C(N)N)cc2)cc1OC`, the survival is 76%.

Regarding `COc1cc(OC)cc(C(=O)Nc2cccc(-c3cn4ccsc4n3)c2)c1`, the survival was 6% (active).

`CC(C)c1ccc2oc(-c3ccc(Cl)c(NC(=O)c4cccs4)c3)nc2c1`: the survival was 5% (active).

In the case of `COc1cc(C(=O)Oc2c(Sc3ccccc3)c(C)nn2-c2ccccc2)cc(OC)c1OC`, the survival is 83%.

For the molecule `Cc1ccccc1N(C)S(=O)(=O)c1nnc(NC(=O)C(C)C)s1`, the survival was 69%.

`CCOC(=O)c1c(NC(=O)c2cc(C(C)C)on2)sc(C(C)=O)c1C`: the survival was 123%.

For `CCOC(=O)c1[nH]c2ccccc2c1NC(=O)c1ccc(OCC)cc1`, the survival is 75%.

As for `COc1ccc(CNC(=O)c2nc(S(=O)(=O)Cc3ccccc3)ncc2Cl)cc1`, the survival is 18% (active).

For the molecule `COc1cc(Cl)c(NS(=O)(=O)c2ccc3c(c2)CC(C)N3C(=O)C2CCC2)c(OC)c1` (stereo not given), the survival is 80%.

Regarding `Cc1ccccc1Cn1c(=O)n(Cc2ccc3c(c2)OCO3)c(=O)c2oc3ccccc3c21`, the survival was 110%.

As to `CCCS(=O)(=O)N1CCCC(C(=O)NCCOC)C1` (stereo not given), the survival was 55%.

As to `CCOC(=O)c1cc2occc2n1C(C)C(=O)OCC` (stereo not given), the survival is 80%.

As for `COc1ccc(-c2noc(-c3ccc(NCc4ccco4)c([N+](=O)[O-])c3)n2)cc1OC`, the survival was 43% (active).

Consider `COC(=O)c1cc2sc(C)cc2n1Cc1ccc(F)cc1Cl`, for which the survival is 76%.

Regarding `Cc1ccccc1CN1c2ccccc2-c2nc(SCC(=O)NCCc3ccccc3)ncc2S1(=O)=O`, the survival is 66%.

In the case of `CCOC(=O)c1cc(OC(=O)c2cc(OC)cc(OC)c2)n(-c2ccccc2)n1`, the survival was 62%.

As to `Cc1cccc2sc(N(Cc3cccnc3)C(=O)CCc3ccccc3)nc12`, the survival was 117%.

`CC(C)CC(=O)NCC1(N(C)C)CCCCC1`: the survival is 84%.

Take `COc1ccc(CNC(=O)CCc2c(C)nc3c(c(C)nn3-c3ccccc3)c2C)cc1`: the survival is 78%.

On to `O=C(NCc1ccccc1)C(c1ccco1)N(C(=O)c1csnn1)c1ccccc1` (stereo not given), for which the survival is 81%.

On to `COc1ccc(CN(C)c2ccc(-c3nc(-c4ccccc4)no3)cc2[N+](=O)[O-])cc1`, for which the survival is 71%.

With `COc1cccc(-n2cc(C(=O)Nc3cccc(C(F)(F)F)c3)c3ccccc3c2=O)c1`, the survival was 61%.

For the molecule `COc1ccc(CCNC(=O)c2cc(-c3ccc(Cl)cc3)on2)cc1OC`, the survival is 64%.

For the molecule `CCc1ccc(OCC(=O)Nc2ccc3c(c2)c2ccccc2n3CC)cc1`, the survival was 51%.

As to `Cc1nc2ccn(Cc3ccccc3)c(=O)c2cc1C(=O)N1CCN(c2ccc(F)cc2)CC1`, the survival was 95%.

`CCCOc1ccc(C2C(=O)N(C3CCCCC3)CC(=O)N2C2CCCCC2)cc1OC` (stereo not given): the survival is 91%.

As to `CCOC(=O)c1c(-c2ccc(OC)cc2)oc2ccc(OCc3ccc(F)cc3F)cc12`, the survival is 38% (active).

As for `CC(=O)c1cccc(NC(=O)c2cc3c(s2)-c2c(C)cccc2OC3)c1`, the survival is 120%.

With `COC(=O)c1oc2ccc(Cl)cc2c1C`, the survival is 65%.

In the case of `O=C1NC(c2ccccc2)/C(=C(\O)c2ccccc2)C1=O` (stereo not given), the survival was 70%.

As for `COC(=O)CNC(=O)N1CCN(S(=O)(=O)c2ccc3c(ccn3C)c2)CC1`, the survival was 87%.

Turning to `COc1ccc(NC(=O)CSc2oc(-c3ccc(C)cc3)nc2S(=O)(=O)c2ccc(C)cc2)c(OC)c1`, the survival was 60%.

In the case of `COc1ccc(NC(=O)CN2C(=O)CCn3nc(-c4cccn4C)cc32)cc1Cl`, the survival was 83%.

As to `COc1ccc(N2CCN(Cc3cc(=O)oc4ccc(OC)cc34)CC2)cc1`, the survival was 86%.

For `CN1C(=O)CC(NCCc2ccc(S(N)(=O)=O)cc2)C1=O` (stereo not given), the survival is 72%.

With `CC(C)(C)c1cc(C(C)(C)C)c2oc(=O)c(-c3nc4ccccc4[nH]3)cc2c1`, the survival is 69%.

Take `CCn1c(=O)cc(OCC(=O)NCc2ccc(F)cc2Cl)c2ccccc21`: the survival is 105%.

Turning to `COc1cccc(CNC(=O)c2cc(=O)[nH]c3ccc(S(=O)(=O)N4CCCC4)cc23)c1`, the survival was 60%.

For the molecule `CCOCCCN(Cc1ccco1)C(=O)c1cc2c(=O)[nH]c3ccc(C)cc3c2s1`, the survival was 88%.

As for `CCCCN(C)C(=O)C1CCCN(c2ncnc3onc(C)c23)C1` (stereo not given), the survival was 113%.

Turning to `Cc1ccc(-n2c(=O)c3ccc(C(=O)NCc4ccccc4Cl)cc3n(CC(=O)Nc3ccc(C)cc3C)c2=O)cc1`, the survival was 79%.

With `O=c1c2sc3ccccc3c2n(Cc2cccc(Cl)c2)c(=O)n1Cc1ccccc1`, the survival is 66%.

As to `Cc1cccc(NC(c2ccccc2C)c2ccc3ccc(C)nc3c2O)n1` (stereo not given), the survival was 0% (active).

As for `CCCCOc1cccc(C(=O)Nc2cccc(-c3nc4ncccc4o3)c2C)c1`, the survival was 47%.

With `Cc1cccc(N(C)S(=O)(=O)c2cc(-c3cnc(C4CC4)o3)ccc2C)c1`, the survival is 100%.

In the case of `CCCOC(=O)c1ccc(NC(=O)Cc2csc(C)n2)cc1`, the survival is 105%.

With `Cc1cccn2c(=O)c3cc(C(=O)NCC(C)C)sc3nc12`, the survival was 63% (active).

As for `COc1ccc(C2CC(=O)NC(NC(=O)c3ccc(Br)cc3)=N2)c(OC)c1OC` (stereo not given), the survival was 86%.

`O=C(NC1CCCC1)c1ccc2c(c1)N(Cc1ccc(F)cc1)C(=O)c1ccccc1S2`: the survival was 81%.

Consider `COc1ccc(-c2ccc(NS(=O)(=O)c3cccc(C)c3)cc2)nn1`, for which the survival was 75%.

On to `Cc1ccc(CNC(=O)C2CCN(S(=O)(=O)c3cn(C)cn3)CC2)cc1`, for which the survival was 115%.

Take `CCc1ccc(-c2nc(CSCC(=O)NCc3ccc(C)cc3)c(C)o2)cc1`: the survival was -3% (active).

Turning to `COc1ccc(NC(=O)N2CCc3c(sc4c3CCCC4)C2c2ccc(F)cc2)cc1` (stereo not given), the survival was 101%.

As to `COc1ccc(CNC(=O)c2cc3c(=O)oc4ccc(C)cc4c3s2)c(OC)c1`, the survival is 86%.

Turning to `CCOc1cc(C(=O)OCc2cc(=O)n3nc(C4CC4)sc3n2)cc(OCC)c1OCC`, the survival was 79%.

With `CCOC(=O)c1cc(-c2ccc(OC)cc2)n(CCC(=O)Nc2cccc(C(C)=O)c2)c1C`, the survival was 64%.

As to `O=C(NCCc1ccccc1)c1ccc2c(c1)N(Cc1ccc(F)cc1)C(=O)c1ccccc1S2`, the survival was 99%.

Turning to `COc1ccccc1CNC(=O)CCNS(=O)(=O)c1ccc2c(c1)CCCC(=O)N2`, the survival was 60%.

Regarding `COc1ccccc1C(=O)NC1(C(F)(F)F)C(=O)Nc2c1c(=O)[nH]c(=O)n2-c1ccc(F)cc1` (stereo not given), the survival is 190%.

In the case of `COc1ccc(NC(=O)c2ccco2)cc1NC(=O)c1cccc(C)c1OC`, the survival was 37% (active).

For `COc1ccc(-c2nnc(SCC(=O)Nc3ccc(C)c(Cl)c3)nc2-c2ccc(OC)c(OC)c2)cc1OC`, the survival is 135%.

As to `COc1ccccc1C(=O)Nc1nnc(S(=O)(=O)N(C)c2ccc(Cl)cc2)s1`, the survival is 95%.

For the molecule `COc1ccc(-c2nc(C)c(CCNS(=O)(=O)c3cc(C)c(C)cc3C)s2)cc1`, the survival is 72%.

Take `CCOC(=O)c1c(NC(=O)COc2ccc(F)cc2)sc2c1CCC(C)C2` (stereo not given): the survival was 70%.

Consider `N#Cc1ccc(NC(=O)c2ccc3c(c2)nnn3C2CCCC2)cc1`, for which the survival was 126%.

For the molecule `Cc1ccc(OCc2nc3ccccc3n2CCOc2ccc(Cl)cc2)cc1`, the survival was 15% (active).

Turning to `COc1cc(CNc2ccc3[nH]c(=O)[nH]c3c2)cc(Br)c1OCc1ccc(F)cc1`, the survival was 99%.

For the molecule `Cc1ccccc1-c1nnc(SCC(=O)N(C)c2ccccc2)o1`, the survival is 79%.

For `CCc1c(C)c(C#N)c2nc3ccccc3n2c1Nc1cccc(C(F)(F)F)c1`, the survival was 39% (active).

For the molecule `CC1(N2CCOCC2)CC(=O)N(c2ccccc2)O1` (stereo not given), the survival is 62% (active).

As to `COc1ccc(CNC(=O)C2CCCN(S(=O)(=O)c3ccc4c(ccn4C)c3)C2)c(OC)c1` (stereo not given), the survival is 25% (active).

Turning to `O=C(NCc1ccc2c(c1)CCN2C(=O)c1ccc(Cl)cc1)c1cccc(F)c1`, the survival was 61%.

With `O=C(COCc1cc(-c2cccs2)on1)Nc1cccc(O)c1`, the survival was 0% (active).

On to `CCOc1ccc(NC(=O)CSc2ncc(S(=O)(=O)c3ccc(F)c(C)c3)c(=O)[nH]2)cc1`, for which the survival is 58%.

Regarding `CCOC(=O)c1[nH]c2ccccc2c1NC(=O)c1cc(OCC)c(OCC)c(OCC)c1`, the survival is 97%.

On to `Cc1ccc(C)c(Nc2nn3c(=O)c4ccc(C(=O)NCc5cccs5)cc4nc3s2)c1`, for which the survival is 65%.

Consider `CCNc1nc2c(c(=O)[nH]c(=O)n2C)n1CC(O)COc1ccc(Cl)cc1Cl` (stereo not given), for which the survival is 180%.

As to `COc1ccc(C)cc1NC(=O)c1ccc2c(SCC(=O)O)c3c(nc2c1)CCCC3`, the survival was 77%.

On to `COc1ccc(OC)c(NC(=O)c2cnc(Nc3ccc(C)c(Cl)c3)c3ccccc23)c1`, for which the survival is 44% (active).
